Results on 40 compounds are retold here after PubChem BioAssay (Tox21).

Results filed as inconclusive are left out. Entries that show only a call come without a potency. Unmarked numbers belong to inactive results. Calls of active or inactive are those of the source. The call rests on the fitted dose curve; in most records, active means well fitted cell-killing curve with a large enough effect in the repeat runs; inconclusive means weak or mixed curves, or effect the other way; inactive means flat fitted curve, though single readings scatter.
Potency means the concentration at half of the fitted maximal effect.

The nature of the assay: qHTS RealTime-Glo MT Cell Viability Assay in HEK293 cells - 16 hour (AID 1224872). Further: nearly all actives have a fitted effect of over 50% in size. On activity change, negative = cytotoxicity: top concentration of the series differs between compounds. As to conditions: RealTime-Glo luminescence; series mostly up to 76.8 µM; activity change, negative = cytotoxicity: at the top concentration. From the text:
National Center for Advancing Translational Sciences [NCATS]
NIH Chemical Genomics Center [NCGC]
U.S. Environmental Protection Agency [EPA]
National Institutes of Environmental Health Sciences [NIEHS]
National Toxicology Program [NTP]
U.S. Food and Drug Administration [FDA]
Measure of cell viability is critical in the cell-base assay. Analysis of cell viability is necessary for the characterization of cell responses to cytotoxic drugs and environmental stress. A RealTime-Glo MT Cell Viability Assay to monitor cell viability in real time of continues cell culture during 40 hours of compound treatment was used to screen Tox21 10K library compounds in Hek293 cells. The RealTime-Glo MT Cell Viability Assay is a nonlytic, homogeneous, bioluminescent method to measure cell viability in real time using a simple, plate-based method. The assay involves adding NanoLuc luciferase and a cell-permeant prosubstrate to cells in culture. Viable cells reduce the proprietary prosubstrate to generate a substrate for NanoLuc luciferase. This substrate diffuses from cells into the surrounding culture medium, where it is rapidly used by the NanoLuc Enzyme to produce a luminescent signal. The signal correlates with the number of viable cells, making the assay well suited for cytotoxicity studies.
Tox21 Assay Protocol Summary:
The mixture of Hek293 cell suspension and reagents were dispensed at 600cells/6 ul/well in 1536-well tissue culture treated black solid bottom plates using a Multidrop dispenser. After the assay plates were incubated at a 37 C/5% CO2 incubator for 5 hours, 23 nL of compounds dissolved in DMSO, positive and negative controls was transferred to the assay plate by a pintool work station. The plates were incubated at 37 C for 40 hours. The luminescence intensity were measured at 0h, 8h, 16h, 24h, 32h and 40h time points using ViewLux plate reader during compound treatment.
(In general: Quantitative high-throughput screening tests each substance at several concentrations.)
With `CC(C)=CCC/C(C)=C/C=O`, the Potency entry is “inactive”.
On to `CC(=O)OCc1ccc2c(c1)OCO2`, for which the Potency entry is “inactive”.
On the same count and under the same terms, under `Cc1ccccc1Cl` stands “inactive”.
For the compound `OC1CCCCC1`, the “activity change, negative = cytotoxicity” value is 7.78%.
Still for that read-out and setting: under `CC1=CC(=O)CC(C)(C)C1` stands 6.62%.
As to `Cc1cc(C)c(O)c(C)c1`, the Potency entry was “inactive”.
Same read-out and setting: under `c1cnc2c(c1)ccc1cccnc12` stands 11 µM (active); under `Cc1ccc(C(C)C)cc1`, “inactive”; under `C=C1C[C@]23C[C@@]1(O)CC[C@H]2[C@@]12C=C[C@H](O)[C@@](C)(C(=O)O1)[C@H]2[C@@H]3C(=O)O`, “inactive”.
On to `CCCCCCCCC(=O)O`, for which the Potency result is “inactive”.
Still for that read-out and setting: under `CC/C=C(\C(=O)N[C@@H]1C(=O)N2C(C(=O)OCOC(=O)C(C)(C)C)=C(COC(N)=O)CS[C@H]12)c1csc(N)n1` stands “inactive”; under `CCCCCCC(=O)O`, “inactive”; under `O=Cc1ccc(CO)o1`, “inactive”.
The same measure, in the same setting: under `Cc1cc(C)cc(O)c1` stands “inactive”; under `COc1ccc(N)c(OC)c1`, “inactive”.
The same measure, in the same setting: for `O=C1O[C@H]([C@H](O)CO)C(O)=C1O` the value was “inactive”; for `CC1(C)[C@@H](O[C@H]2O[C@H](C(=O)O)[C@@H](O)[C@H](O)[C@H]2O[C@@H]2O[C@H](C(=O)O)[C@@H](O)[C@H](O)[C@H]2O)CC[C@]2(C)[C@H]3C(=O)C=C4[C@@H]5C[C@@](C)(C(=O)O)CC[C@]5(C)CC[C@@]4(C)[C@]3(C)CC[C@@H]12`, “inactive”.
Regarding `CCCOCC(C)O` (stereo not given), the Potency result is “inactive”.
Same read-out and setting: for `OCC(O)CS` (stereo not given) the value was “inactive”; for `CC(C)(CO)CO`, “inactive”; for `NC(=O)NC(N)=O`, “inactive”.
Same read-out and setting: for `CC(C=O)Cc1ccc(C(C)(C)C)cc1` (stereo not given) the value was “inactive”; for `Brc1ccc(Oc2ccc(Br)cc2)cc1`, “inactive”.
Turning to `Cc1ccc(Cl)cc1`, the Potency entry is “inactive”.
The same measure, in the same setting: for `OCCOCCOCCOCCOCCO` the value was “inactive”; for `COc1c(Cl)ccc(Cl)c1C(=O)O`, “inactive”.
Still for that read-out and setting: under `CN=C(NC#N)NCCSCc1nc[nH]c1C` stands “inactive”.
On the same count and under the same terms, for `CS(=O)(=O)c1ccc(Cl)cc1` the value was “inactive”; for `Cc1ccc([N+](=O)[O-])cc1N`, “inactive”; for `CCCN(CCC)C(=O)SCC`, “inactive”.
As to `CC(C)(C)NC[C@H](O)COc1nsnc1N1CCOCC1`, the Potency result is “inactive”.
For the compound `OB(O)O`, the Potency result is “inactive”.
Still for that read-out and setting: under `Nc1cccc(C(F)(F)F)c1` stands “inactive”.
On the same count and under the same terms, under `Nc1cccc(N)n1` stands “inactive”; under `CCCCCCCC(=O)O`, “inactive”.
On the same count and under the same terms, for `Cc1ccccc1C=O` the value was “inactive”.
As to `CCOC(=O)c1ccc(O)cc1`, the “activity change, negative = cytotoxicity” value is -0.353% [at 35.3 µM].
Turning to `CC(=O)c1nccs1`, the Potency result was “inactive”.
Consider `O=C1CCCCCCCCCCC1`, for which the Potency result was “inactive”.
On the same count and under the same terms, under `Cc1ncc(CO)c(CO)c1O` stands “inactive”.
